Hits are enriched below; roughly 8.2% of the tested compounds scored in any of these assays.
KB-V1 MDR tox = KB-V1 MDR subline cytotoxicity | AID 1347076 | 400,000 tested, 3.4% active | Potency, µM (series often up to 46.1 µM), hits mostly cytotoxic | KB-V1 MDR cells viability, CellTiter-Glo, 72 h; further: nearly all actives have a fitted effect of over 60% in size
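Potencies derive from concentration-effect curves fitted to normalized luminescence (CellTiter-Glo) of KB-V1 cells treated for 72 h at 37 degrees C in phenol-red-free DMEM containing 10% FBS.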
ELG1 repair inh = inhibitors of ELG1-dependent DNA repair in HEK293T cells; HEK293T ELG1-luciferase reporter, luminescence, 16 h; DNA damage induced by 5-fluorouridine; Potency, µM (highest dose often 46.1 µM), hits mostly inhibitors; 330,000 tested, 2.3% active; AID 504467; further: nearly all actives have a fitted effect of over 55% in size
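Step one: seed 2,000 cells per well. Step two: pin-transfer compound or DMSO alongside 5-fluorouridine. Step three: incubate 16 hr, 37 °C, 5% CO2. Step four: add ONE-Glo, wait 30 min, read luminescence.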
SW480 rereplic = DNA re-replication induction in SW480 cells; SW480 DNA re-replication, Hoechst DNA content imaging, 48 h; Potency, µM (highest dose often 46.1 µM), usual class: activators; 340,000 tested, 1.8% active; further: nearly all actives have a fitted effect of over 55% in size
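SW480 cells exposed to compounds for 48 hr at 37 C, 5% CO2, then Hoechst-stained 40 min. Nuclear DNA content imaged by fluorescence scanning (405 nm excitation, 500-530 nm emission); re-replication scored as increased high-intensity nuclei.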
KB-3-1 tox = KB-3-1 parental cell cytotoxicity | KB-3-1 viability, CellTiter-Glo ATP luminescence, 72 h | 400,000 tested, 1.4% active | AID 1347075 | Potency, µM (series often up to 46.1 µM), most hits filed as cytotoxic; further: nearly all actives have a fitted effect of over 60% in size
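Multi-concentration cytotoxicity screen in KB-3-1 cells grown in DMEM lacking phenol red with 10% FBS. After 72 h at 37 °C with compound, ATP-dependent luminescence was recorded.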
MCF10A rereplic = DNA re-replication induction in MCF 10a cells; MCF 10A DNA re-replication, Hoechst nuclear intensity, 48 h; Potency, µM (series often up to 46.1 µM), usual class: activators; 350,000 tested, 2.9% active; AID 624296; further: nearly all actives have a fitted effect of over 50% in size
Of the large screens only hits and unclear results are named; the others gave an inactive call. The call rests on the fitted dose curve; in most records, active means well fitted curve in the direction sought with a large enough effect; inconclusive means small, poorly fitted or top-dose-only effect, or another doubt; inactive means no such curve, though single readings can be large; an effect the other way counts as inactive or inconclusive.

O=C(CN1C(=O)c2cccc3cccc(c23)C1=O)NCCN1CCOCC1	MCF10A rereplic 1.84µM
O=C(Nc1ccc(N2CCN(C(=O)c3ccccc3)CC2)cc1)c1cccnc1	KB-V1 MDR tox inconclusive, ELG1 repair inh inconclusive
COCc1c(C(=O)N2CCN(c3ccccc3C)CC2)oc2ccccc12	KB-V1 MDR tox 20.6µM, ELG1 repair inh inconclusive
CC(=O)c1cc(-c2ccccc2)n(CC(=O)Nc2ccc(C)cc2C)c1C	none (no result: ELG1 repair inh, SW480 rereplic, MCF10A rereplic)
O=C1OCCN1C(=O)[C@H]1[C@H](c2ccc(Cl)cc2)C(c2cccc(Cl)c2)=NN1c1ccccc1	SW480 rereplic 12µM, MCF10A rereplic inconclusive
Clc1ccccc1-c1cc2nc(NCc3ccco3)ccn2n1	none (no result: ELG1 repair inh, SW480 rereplic, MCF10A rereplic)
COc1ccc(C(CNC(=O)c2cc3ccccc3cc2OC)N2CCCC2)cc1 (stereo unspecified)	KB-V1 MDR tox 4.6µM
COc1ccccc1N(CC(=O)N1CCN(Cc2ccccc2)CC1)S(=O)(=O)c1ccccc1	none (no result: ELG1 repair inh, SW480 rereplic, MCF10A rereplic)
CC(=O)c1c(C)[nH]c(C(=O)OCC(=O)NCCc2ccc(F)cc2)c1C	KB-V1 MDR tox inconclusive, ELG1 repair inh 20.6µM
CCOc1c(Cl)cc(CNC(C)(C)CC(C)(C)C)cc1OC	KB-V1 MDR tox inconclusive, KB-3-1 tox inconclusive, MCF10A rereplic 8.2µM
COc1cc(OC)cc(-c2sc3ccc(OC)cc3c2-c2ccc(OCCN3CCCCC3)cc2)c1	ELG1 repair inh inconclusive, SW480 rereplic inconclusive, MCF10A rereplic 18µM
COc1ccccc1N1CCN(C(=O)c2cccc3c(=O)c(C)c(-c4ccccc4)oc23)CC1	ELG1 repair inh 20.6µM, MCF10A rereplic inconclusive
O=C(O)CCCC(=O)N1CCN(c2nc(-c3ccccc3)c3ccccc3n2)CC1	SW480 rereplic inconclusive
Cc1cc2cc(C(c3nnnn3C3CCCC3)N(Cc3cccnc3)Cc3ccco3)c(=O)[nH]c2cc1C (stereo unspecified)	ELG1 repair inh 18.4µM, SW480 rereplic inconclusive, MCF10A rereplic inconclusive
CCOC(=S)SCC(=O)Nc1nc(-c2ccccc2)cs1	KB-V1 MDR tox inconclusive, ELG1 repair inh inconclusive, SW480 rereplic inconclusive, KB-3-1 tox 6.5µM, MCF10A rereplic 21µM
CCOC(=O)C1=C(Nc2ccc(OC)cc2)C(N)=NC1=N	KB-V1 MDR tox 1.8µM, KB-3-1 tox inconclusive (no result: ELG1 repair inh, SW480 rereplic, MCF10A rereplic)
CCCn1c(=O)c(C(=O)Nc2ccccc2C)c(O)c2ccccc21	KB-V1 MDR tox 20.6µM, MCF10A rereplic inconclusive
CCN(CC)S(=O)(=O)c1ccc(/C=C/C(=O)Nc2cccc(F)c2)cc1	ELG1 repair inh 13µM
CCCOc1ccc(C(=O)NNC(=S)NC(=O)CC)cc1	KB-V1 MDR tox inconclusive, ELG1 repair inh inconclusive, SW480 rereplic inconclusive, KB-3-1 tox 13µM, MCF10A rereplic 16µM
Cc1ccc(NC(=O)Cn2c(=O)n(CCC(C)C)c(=O)c3cccnc32)cc1C	none (no result: ELG1 repair inh, SW480 rereplic, MCF10A rereplic)
COc1cccc(NC(=O)c2cnc(NS(=O)(=O)c3ccccc3)nc2)c1	none (no result: ELG1 repair inh, SW480 rereplic, MCF10A rereplic)
Cc1ccc(-c2nc3sc(C(N)=O)c(N)c3c3c2CCCC3)cc1	KB-V1 MDR tox inconclusive, ELG1 repair inh inconclusive, SW480 rereplic 16µM, MCF10A rereplic 5.2µM
CCN(CC(=O)Nc1cc(C)nn1-c1nc(C)cc(C)n1)Cc1ccccc1	KB-V1 MDR tox inconclusive, ELG1 repair inh 18µM, SW480 rereplic inconclusive, KB-3-1 tox inconclusive, MCF10A rereplic inconclusive
CCc1ccccc1NC(=O)CC1S/C(=N\c2nccs2)N(CC)C1=O (stereo unspecified)	KB-V1 MDR tox 8.2µM, MCF10A rereplic inconclusive
CCOc1ccc(Nc2ncnc3ccc([N+](=O)[O-])cc23)cc1	ELG1 repair inh 9.2µM
COc1cccc(CNC(=O)N2CCC(CN3CCC(C)CC3)CC2)c1	none (no result: ELG1 repair inh, SW480 rereplic, MCF10A rereplic)
CCCC(=O)Nc1ccc2oc(-c3ccc(OC)c(Br)c3)nc2c1	KB-V1 MDR tox 2.6µM, ELG1 repair inh inconclusive, SW480 rereplic inconclusive, MCF10A rereplic 18µM
CC(C)CN(C[C@@H](O)[C@H](Cc1ccccc1)NC(=O)O[C@H]1CO[C@H]2OCC[C@H]21)S(=O)(=O)c1ccc(N)cc1	SW480 rereplic inconclusive (no result: KB-V1 MDR tox, ELG1 repair inh, KB-3-1 tox)
COc1ccc(/C=C/C(=O)Nc2ccc(C)c(S(=O)(=O)N3CCOCC3)c2)cc1	KB-V1 MDR tox 4.1µM, ELG1 repair inh 21µM
Cc1ccccc1OCC(=O)OCC(=O)Nc1ncc(Cl)c(C)c1Cl	SW480 rereplic inconclusive
Nc1nonc1C(=O)NCCNCc1ccc(Cl)c(Cl)c1	none (no result: ELG1 repair inh, SW480 rereplic, MCF10A rereplic)
COc1cc(C=NNC(=O)c2ccccc2-n2cccc2)ccc1O	SW480 rereplic inconclusive, KB-3-1 tox inconclusive, MCF10A rereplic inconclusive
CCn1c(C)nnc1SCC(=O)NC1CCCC1	KB-V1 MDR tox inconclusive
CCCCNC(=O)C1(C)CCN1C(=O)c1cccc(OC(F)(F)F)c1 (stereo unspecified)	none (no result: ELG1 repair inh, SW480 rereplic, MCF10A rereplic)
CC(C)c1ccc(NC(=O)c2cc3c([nH]c2=O)CC(C)(C)CC3=O)cc1	none (no result: ELG1 repair inh, SW480 rereplic, MCF10A rereplic)
C/C(N)=C(/C#N)C(=O)CSc1nnc(-c2ccc3c(c2)OCO3)o1	ELG1 repair inh inconclusive, SW480 rereplic 12µM
O=C(NS(=O)(=O)c1ccc2ccc(S(=O)(=O)NCCSc3ccccc3)cc2c1)c1cccc2ccccc12	none (no result: ELG1 repair inh, SW480 rereplic, MCF10A rereplic)
CCCCc1nc2ccccc2c(=O)n1NC(=O)c1c(O)c2cccc3c2n(c1=O)CCC3	none (no result: KB-V1 MDR tox, SW480 rereplic, KB-3-1 tox, MCF10A rereplic)
Cc1ccc(OCCC(=O)OCC(=O)Nc2ccc(Cl)cn2)cc1	none
CCCn1c(=O)c(C(=O)NCc2cccnc2)c(O)c2ccccc21	KB-V1 MDR tox 10.3µM, SW480 rereplic inconclusive
C=CCN1CC(C(=O)N(CCCN(C)C)C(=O)NCC)CC2c3cccc4[nH]cc(c34)CC21 (stereo unspecified)	none (no result: KB-V1 MDR tox, ELG1 repair inh, KB-3-1 tox)
Cc1cc(N/N=C/c2ccccc2)nc(NCc2ccccc2)n1	KB-V1 MDR tox 13µM, ELG1 repair inh inconclusive, SW480 rereplic inconclusive, MCF10A rereplic inconclusive
O=C1OCCN1C(=O)[C@H]1[C@H](c2ccc(F)cc2)C(c2cccc(Cl)c2)=NN1c1ccccc1	SW480 rereplic 18µM, MCF10A rereplic 0.58µM
CCCCCCCCN1C(=O)[C@H](CC(=O)NCCCCc2ccccc2)C[C@@]2(C(=O)OC)CC(C)(C)CC=C12	KB-V1 MDR tox inconclusive (no result: ELG1 repair inh, SW480 rereplic, MCF10A rereplic)
O=C(Nc1ccc(N2CCCCCC2)cc1)c1ccccc1Cl	KB-V1 MDR tox inconclusive, ELG1 repair inh inconclusive, SW480 rereplic 13µM, KB-3-1 tox inconclusive, MCF10A rereplic 6.51µM
O=c1[nH]c2cc3c(cc2cc1C(c1nnnn1Cc1ccccc1)N1CCCc2ccccc21)OCO3 (stereo unspecified)	ELG1 repair inh 0.651µM, KB-3-1 tox inconclusive, MCF10A rereplic 3.66µM
Cc1occc1C(=O)Nc1sc2c(c1C(N)=O)CCC(C(C)(C)C)C2 (stereo unspecified)	ELG1 repair inh inconclusive
COc1cc(NC(=O)Nc2nc(C(N)CCc3ccccc3)cs2)cc(OC)c1OC (stereo unspecified)	KB-3-1 tox inconclusive (no result: ELG1 repair inh, SW480 rereplic, MCF10A rereplic)
CCNc1nc(NCc2ccco2)c2ccccc2n1	none (no result: ELG1 repair inh, SW480 rereplic, MCF10A rereplic)
CC(=O)N1CCc2c(sc(NC(=O)c3ccc([N+](=O)[O-])o3)c2C#N)C1	ELG1 repair inh inconclusive, SW480 rereplic 2.3µM, KB-3-1 tox inconclusive, MCF10A rereplic 1.5µM
CCOc1ccc(C2C=C(c3cccc(OC)c3)Nc3nnnn32)cc1 (stereo unspecified)	none (no result: ELG1 repair inh, SW480 rereplic, MCF10A rereplic)
